Each structure is given as a SMILES string. Screen size: about 160,000 compounds; about 240 (0.15%) were called active. What follows is part of a selection rich in actives, with near analogues and random picks from the rest. Values without a mark were called inactive. No stated cut-off is given here; in the data, active means inhibition above about 40%; inactive means the rest.

The target in this experiment is Cyclic GMP-AMP synthase (Mus musculus) (UniProt Q8C6L5). As to the kind of experiment: inhibition of Mus musculus cGAS, primary biochemical chemiluminescence screen (AID 1259399).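 Further: 0% = negative control wells and 100% = reference inhibitor with no enzyme activity.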 As to conditions: recombinant cGAS, Kinase-Glo ATP depletion luminescence; at 12.5 µM; active compounds read high.
Chain of Cyclic GMP-AMP synthase (Mus musculus) (Q8C6L5 whole entry, looked up): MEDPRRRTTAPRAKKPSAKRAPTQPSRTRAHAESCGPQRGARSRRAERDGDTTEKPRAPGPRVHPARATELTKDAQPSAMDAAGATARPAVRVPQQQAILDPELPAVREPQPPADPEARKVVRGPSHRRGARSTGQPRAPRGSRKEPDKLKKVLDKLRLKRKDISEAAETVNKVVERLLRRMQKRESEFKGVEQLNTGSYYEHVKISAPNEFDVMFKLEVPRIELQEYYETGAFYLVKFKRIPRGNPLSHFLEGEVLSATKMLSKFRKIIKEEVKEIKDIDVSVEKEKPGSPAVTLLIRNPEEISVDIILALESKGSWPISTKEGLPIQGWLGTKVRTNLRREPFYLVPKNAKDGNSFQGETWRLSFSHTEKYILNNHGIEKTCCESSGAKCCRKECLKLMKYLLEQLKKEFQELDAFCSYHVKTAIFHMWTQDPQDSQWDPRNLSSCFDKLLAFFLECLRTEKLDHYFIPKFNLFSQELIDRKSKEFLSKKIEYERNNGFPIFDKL
As to `CC(C)(C)S(=O)(=O)c1ccc2nn(CC(=O)Nc3ccc(Cl)cc3)c(=O)n2n1`, the inhibition was -9.01%.

Regarding `COc1ccc(N2C(=O)c3cccc4cccc(c34)C2=O)cc1OC`, the inhibition is -7.45%.

With `CC(C)(C)S(=O)(=O)c1ccc(N2CCN(c3ccc(Cl)cc3)CC2)nn1`, the inhibition is -8.96%.

For `C[N+](C)(CCCCCC[N+](C)(C)CCCN1C(=O)c2cccc3cccc(c23)C1=O)CCCN1C(=O)c2cccc3cccc(c23)C1=O`, the inhibition is 75.6% (active).

Turning to `N#CC1C(=N)SC(=N)C(C#N)C1c1cccc(O)c1` (stereo unspecified), the inhibition is 57.5% (active).

`CCCN1CCN(S(=O)(=O)c2[nH]ncc2C(=O)OCC)CC1`: the inhibition was -10.5%.

Consider `CCCS(=O)(=O)N1CCN(c2ccc(C)nn2)CC1`, for which the inhibition is -8.23%.

On to `CC(C)(C)c1cc2nc(-c3ccccc3F)cc(C(=O)NC3CC3)n2n1`, for which the inhibition was -7.68%.

As for `CCCCc1nc(N2CCN(C(=O)Cc3cccs3)CC2)c2c(C)nn(-c3ccc(F)cc3)c2n1`, the inhibition was -4.18%.

Consider `Cc1ccccc1-n1c(SCCCC(=O)N2CCN(C(=O)COCc3ccccc3)C(C)C2)nnc1-c1ccco1` (stereo unspecified), for which the inhibition was -5.31%.

In the case of `NC(=O)c1cncc(-n2ccnc2-c2ccccc2)c1`, the inhibition was -8.08%.

In the case of `O=C(COc1ccc(Cl)cc1)Nc1c(-c2cccc(F)c2)nc2ccccn12`, the inhibition is -8.5%.

In the case of `Cc1ccccc1OCC(=O)N(CCn1cccn1)c1nc2ccccc2s1`, the inhibition was 3%.

With `Cc1nc(C2(NCc3csc(-c4ccoc4)n3)CCCC2)no1`, the inhibition was -13.3%.

In the case of `Oc1c(Cl)cc(Cl)c2ccc(N/N=C\c3cccc(Oc4ccccc4)c3)nc12`, the inhibition was -3.37%.

In the case of `COc1cccc(C(=O)N(Cc2cccc(OS(=O)(=O)c3ccc(F)cc3)c2)Cc2ccco2)c1`, the inhibition was -0.277%.

Turning to `Cc1cc2c(o1)CC(C)(C)CC2NS(=O)(=O)CCc1ccccc1` (stereo unspecified), the inhibition was -12.8%.

As for `O=c1cc(-c2ccc(F)cc2)ncn1Cc1cccc2ccccc12`, the inhibition was 5.38%.

Turning to `O=C(Nc1ccc(-c2ccccc2)cc1)N[C@@H](Cc1ccccc1)C(=O)N1CCC(C(=O)N2CCOCC2)CC1`, the inhibition is 1.19%.

On to `C=CCN1C(=O)C2(CC(=O)N(CCc3cccc(OC)c3)C2=O)c2cc(OC)ccc21` (stereo unspecified), for which the inhibition was -2.01%.

With `CCc1ccc(-c2nn(-c3ccccc3)cc2C=NO)cc1`, the inhibition was -6.62%.

Take `Cc1[nH]c2c(c1C(=O)NCCOc1ccccc1F)C(=O)CCC2`: the inhibition is -9.39%.

For `O=C(CN1CCCC1Cn1cccn1)NCCc1ccc(F)cc1` (stereo unspecified), the inhibition was -4.22%.

As to `C/C(=N/OC(=O)C1CC1(c1ccccc1)c1ccccc1)c1ccccc1` (stereo unspecified), the inhibition is -5.77%.

On to `COc1ccc(S(=O)(=O)N(CC(=O)N2CCc3sccc3C2c2ccccc2C)C(C)C)cc1` (stereo unspecified), for which the inhibition is -2.82%.

Regarding `CCCC1(C2CCN(C(=O)[C@H]3C[C@@H]4C=C[C@H]3C4)CC2)NC(=O)N(CCc2cccs2)C1=O` (stereo partly specified), the inhibition was -8.91%.

Turning to `CCc1cc2c(=O)c(-c3ccc4c(c3)OCO4)c(C)oc2cc1OC1OC(CO)C(O)C(O)C1O` (stereo unspecified), the inhibition is -6.86%.

For `COc1ccc(C2NC(=O)N(C)C3=C2C(=O)N(Cc2ccc(F)cc2)C3)cc1` (stereo unspecified), the inhibition was -4.51%.

Regarding `CCOCCCN(CC(=O)N(Cc1ccccc1)Cc1sccc1C)C(=O)c1cccc(Br)c1`, the inhibition was 1.83%.

On to `CC(C)(C)c1cc(=O)n2[nH]cc(-c3ccccc3Cl)c2n1`, for which the inhibition is -1.72%.

As to `CCOc1ccccc1NC(=O)CC(=O)N1[C@H](C)CCC[C@@H]1C`, the inhibition is -17.8%.

Regarding `Cc1ccccc1Cc1nc2c(c(=O)[nH]1)CN(C(=O)Cc1ccc(F)cc1)CC2`, the inhibition is -2.79%.

`COc1cc([N+](=O)[O-])cc2sc(NC(=O)C(C)C)nc12`: the inhibition is -2.21%.

Regarding `CC(=O)Nc1ccc(Nc2cc(N3CCCCC3)c3nonc3c2[N+](=O)[O-])cc1`, the inhibition is -7.72%.

As for `O=C(Cn1nnc(-c2ccccc2)n1)Nc1c(F)cccc1F`, the inhibition is 4.62%.

Regarding `COCCCN(CC(=O)N1CCc2sccc2C1c1ccc(C)cc1)C(=O)c1ccc(C)c([N+](=O)[O-])c1` (stereo unspecified), the inhibition is -4.86%.

Take `COc1ccccc1C(=O)N1CCN(CC(OCc2c(F)cccc2F)c2ccc(Cl)cc2)CC1` (stereo unspecified): the inhibition is -2.63%.

For `COc1ccc(/C=C/C(=O)N2CCC3(CC2)CC3C(=O)N2CCN(c3ccccn3)CC2)cc1OC` (stereo unspecified), the inhibition is -22.2%.

`O=C1NC2(CCN(Cc3ccccc3[N+](=O)[O-])CC2)Nc2ccc(Br)cc21`: the inhibition is -4.81%.

With `Cc1ccc(C)c(Cn2ccnc2CN(CC(C)C)C(=O)c2cccc(F)c2)c1`, the inhibition was -11.5%.

Regarding `O=C(CCC1CCN(C23CC4CC(CC(C4)C2)C3)CC1)Nc1ccccc1Cl`, the inhibition is -11%.

On to `Cc1ccc(NC(=O)c2ccc(CSc3nc(Cl)cc(N4CCN(C/C=C/c5ccccc5)CC4)n3)cc2)cc1C`, for which the inhibition was -2.86%.

`C=CCn1c(SCC(=O)c2cc(C)n(CCOC)c2C)nc2scc(-c3ccccc3)c2c1=O`: the inhibition was 1.74%.

Consider `COc1ccc(C(NC(=O)C2CCN(CCCc3ccccc3)CC2)c2cccs2)cc1` (stereo unspecified), for which the inhibition is -2.89%.

On to `COc1ccccc1C(=O)N1CCN(c2cccc(Cl)c2C)C(=O)C1C` (stereo unspecified), for which the inhibition was 51.1% (active).

On to `Cc1cc(OC(=O)c2ccc(OC(C)C)cc2)c([N+](=O)[O-])c(=O)[nH]1`, for which the inhibition was -0.422%.

In the case of `CNC(=O)CN(Cc1cccc(Br)c1)C1CC1`, the inhibition is -8.9%.

Take `COc1ccc(-c2nnc3ccc(OCCNS(=O)(=O)c4cccs4)nn23)cc1`: the inhibition is -9.21%.

`COc1cc(/C=C2/C(=O)N(c3ccc(Cl)c(Cl)c3)N=C2C)ccc1O`: the inhibition was 27.3%.

In the case of `CCc1cc(N2CCN(c3ccccc3F)CC2)nc(SCc2cccc(C(=O)NCC3CCCO3)c2)n1` (stereo unspecified), the inhibition was -4.77%.

Turning to `COc1ccc(OC)c(CC(=O)NC2CC(C)(C)Cc3c2cnn3-c2cccc(F)c2)c1` (stereo unspecified), the inhibition is -9.44%.

On to `COc1ccc(CCNC(=O)CCc2cc3c(n2-c2ccc(OC)cc2)-c2ccccc2CC3)cc1`, for which the inhibition was -9.29%.

`CN(C)c1ccc(/C=C/C=C2/SC(N)=NC2=O)cc1`: the inhibition was -4.74%.

On to `CCn1nccc1NC(=O)C1(C)CCN1C(=O)c1sccc1C` (stereo unspecified), for which the inhibition was -3.99%.

As to `CC1(C(=O)Nc2cccc3cccnc23)CCN1C(=O)Cc1ccccc1Cl` (stereo unspecified), the inhibition was -5.18%.

As to `CC(C)(C)c1cc(=O)n2[nH]cc(-c3ccc(Cl)cc3)c2n1`, the inhibition was 40% (active).

Regarding `CSc1ccc(C(=O)N2CCCC(CO)(CCCc3ccccc3)C2)cc1` (stereo unspecified), the inhibition is -6.85%.

With `COc1ccc(C=C2SC(=S)NC2=O)cc1OC`, the inhibition was 28%.

With `O=C(Nc1nnc(C23CC4CC(CC(C4)C2)C3)s1)C12CC3CC(CC(C3)C1)C2`, the inhibition was -5.12%.

For the molecule `Cc1nnc(SCC(=O)Nc2cccc(Cl)c2)c2c1cnn2-c1ccc(F)cc1`, the inhibition was -13.2%.

On to `S=C(NN=CC1CC=CCC1)NC1CCCCC1` (stereo unspecified), for which the inhibition was -5.67%.

On to `CCn1c(SCc2ccccc2OC(F)F)nnc1-c1c2c(nc3ccccc13)CCC2`, for which the inhibition was -4.53%.

Regarding `O=C(Cc1ccccc1)N1CC(=O)N(Cc2ccco2)CC(O)C1` (stereo unspecified), the inhibition is -3.15%.

Turning to `COCc1nnc2sc(Cc3ccc4c(c3)CCCC4)nn12`, the inhibition was 79.1% (active).

Consider `Cc1ccc(C)c(CN2CCN(c3nc4c(c(=O)[nH]c(=O)n4C)n3CCC(C)C)CC2)c1`, for which the inhibition was -1.17%.

On to `COc1ccccc1C1=NOC(CN(Cc2ccccc2Cl)C(=O)C2CCC2)C1` (stereo unspecified), for which the inhibition was -4.91%.

As to `Cc1cc(C)n(-c2ccc(N3CCN(S(=O)(=O)c4ccc(C)c(C)c4)CC3)nn2)n1`, the inhibition was -8.08%.

For the molecule `CCn1nc(C(=O)N2CCN(c3ccccc3)CC2)c2c1CCN(C(=O)c1csc(SC)n1)C2`, the inhibition is -7.21%.

Regarding `COCCN1C(=O)C(c2c(C(C)C)[nH]n(-c3ccc(Cl)c(Cl)c3)c2=O)=C([n+]2ccccc2)C1=O`, the inhibition was -8.94%.

In the case of `COc1ccc(C(=O)N2CCCC3(CC2)CNC(=O)O3)cc1N1CCOCC1` (stereo unspecified), the inhibition was -11.6%.

As to `COC(=O)c1ccccc1NC(=O)N1CCc2ccccc2C1c1ccc(F)cc1` (stereo unspecified), the inhibition is -8.08%.

For the origin of these results see PubChem BioAssay AID1259399 (Fisher Drug Discovery Resource Center, 2018).
